About 83,000 compounds went through this panel and 20% of them were active in at least one assay; those are over-represented in the sample as a whole.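 Single-concentration screen, 48 h exposure, 96-well plates. Endpoint: percent growth. Below 10 = active.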 Active and inactive are the calls of the source.

The assay relates to SNB-19 CNS. Put plainly: NCI-60 one-dose screen, 48 h (100 = growth as untreated, 0 = no growth, -100 = all killed). The note with it: 10 µM unless noted. How it is done: Growth inhibition of the SNB-19 human tumor cell line is measured as a screen for anti-cancer activity. Cells are grown in 96 well plates and exposed to the test compound for 48 hours. Compounds are tested at a single concentration, which is 10^-5 M for most compounds. The reported endpoint is percent growth (GI% or GIPRCNT), where numbers from 0 - 100% represent growth inhibition, and numbers from -100% - 0 represent cell death. For example, a value of 40 represents 60% growth inhibition. A value of 0 means no net growth occurred over the course of the experiment. A value of -40 indicates 40% of cells at the beginning of the experiment died by the end of the experiment. A value of -100 means all cells are dead at the end of the experiment.
NCI-60 Human Tumor Cell Lines Screen was performed using the standard one-dose NCI protocol, which is described in more detail at https://dtp.cancer.gov/discovery_development/nci-60/default.htm.
Compounds with GIPRCNT values below 10 were considered active. Activity score was based on GIPRCNT using the following formula: […]
Score is 0 for GIPRCNT values of 100 or above, 50 for GIPRCNT values of 0, and 100 for GIPRCNT values of -100.
For the compound `CN(C)c1nc(-c2cccs2)n2nc(-c3ccc(Cl)cc3)cc2n1`, the growth is 21.1% (inactive). Next, `Cc1cc([N+](=O)[O-])c(C)cc1N`: 108% (inactive); `C=C[C@H]1CCC/C=C/[C@@H]2C[C@H](O)C[C@H]2[C@H](O)/C=C/C(=O)O1`: 22.3% (inactive); `CCCCCCCCCCCCCCCCCC(=O)[O][Sn]([CH2]CCC)([CH2]CCC)[CH2]CCC`: -70.9% (active). Next, `COc1ccc2[nH]cc(C3(c4c[nH]c5ccc(OC)cc45)C(=O)Nc4ccc(Cl)cc43)c2c1`: 82.3% (inactive); `CCN1C(=O)N(CC)C2C1NC(=O)N2/N=C/C=C/c1ccccc1` (stereo not given): 47.3% (inactive). For the compound `CCOC(=O)Cn1c(-c2nonc2NC(=O)c2ccccc2F)nc2ccccc21`, the growth is 47.1% (inactive). Next, `CC(C)CC(=O)C(CCc1ccccn1)C(C)C` (stereo not given): 108% (inactive); `CC(=O)Oc1ccccc1C(=O)Nc1ncc([N+](=O)[O-])s1`: 41.7% (inactive). Next, `CN(C)CCNC(=O)n1cc(-c2ccncc2)c(-c2cc(O)cc(Cl)c2)n1`: 106% (inactive); `S=C(S)Oc1cccc2cccnc12`: 107% (inactive). For `O=C(Nc1ccc(Br)cc1)Nc1cccc(Br)c1` the value was 29.2% (inactive). Consider `CCOC(=O)Nc1ccc2nc(N3CCCCCC3)sc2c1`, for which the growth was 33.6% (inactive). For `CCOC(=O)C1C(=O)C=C(c2cc(OC)c(OC)c(OC)c2)CC1c1sc(N(C)Cc2ccccc2)nc1Cl` (stereo not given) the value was 77.5% (inactive); for `CN(C)c1ccc(/C=C\c2cccc[n+]2C)cc1`, 31.8% (inactive); for `CC(C)(C)OC(=O)N1CCCN(CCNc2nccc(-c3c(-c4cccc(O)c4)nc4sccn34)n2)S1(=O)=O`, 126% (inactive).

Take `Cc1cc(N)cc(C)c1-c1c(Br)cc(N)cc1Br`: the growth was 37.4% (inactive).

As to `CC(CN1CCN(CC(C)Nc2ccnc3cc(Cl)ccc23)CC1)Nc1ccnc2cc(Cl)ccc12` (stereo not given), the growth was 31.6% (inactive).

Take `Cc1nn(-c2ccccc2)c2nc3c(nc12)C1=NCCN1C(c1ccc(Cl)cc1)N3` (stereo not given): the growth is 109% (inactive).

On to `CC(C)(C)c1cc(C[P+](c2ccccc2)(c2ccccc2)c2ccccc2)cc(C(C)(C)C)c1O`, for which the growth is 24.5% (inactive). Next, `COc1ccc2c(c1)sc1nc(-c3ccccc3)c(-c3cccc4ccccc34)n12`: 29.8% (inactive). Next, `CCN(CC)c1ccc(/C=N/N=C(N)N)cc1`: 73.6% (inactive); `CCc1onc(-c2ccc(OC)cc2)c1-c1ccccc1OCCN(CC)CC`: 91.3% (inactive). Next, `CC(=O)Nc1ccc(/C=N/N2CCCCCC2)cc1`: 91.8% (inactive); `O/N=C/c1ccncc1`: 122% (inactive); `CC(C)c1ccc2c(c1)CCC1C2CCCC1(C)NCc1ccccc1` (stereo not given): 104% (inactive). Take `Cc1cccc(/C=N/n2c(-c3ccc(Cl)cc3)nc3c(Br)cc(Br)cc3c2=O)c1`: the growth is 62% (inactive). For `CC(=O)c1ccc(Br)c([N+](=O)[O-])c1`, the growth is 98.7% (inactive). For `CO[C@H](C(=O)[C@@H](O)[C@@H](C)O)[C@@H]1Cc2cc3cc(O[C@H]4C[C@@H](O[C@H]5C[C@@H](O)[C@H](O)C(C)O5)[C@H](O)C(C)O4)c(C)c(O)c3c(O)c2C(=O)[C@H]1O[C@H]1C[C@@H](O[C@H]2C[C@@H](O[C@H]3C[C@](C)(O)C(=O)C(C)O3)[C@@H](O)C(C)O2)[C@H](O)C(C)O1` (stereo not given in full) the value was 10.8% (inactive); for `COc1ccc(/C=C/c2nc(NCCCN(C)C)c3ccccc3n2)cc1`, 100% (inactive). Turning to `CC(NC(=O)c1ccccc1)C(=O)Nc1ccccc1` (stereo not given), the growth was 107% (inactive). Next, `Cc1c(C(=O)Nc2ccccc2F)sc2c(=O)[nH]cnc12`: 96% (inactive); `COc1cc(C2CC(=O)Nc3c2cnn3C)cc(OC)c1OC` (stereo not given): 108% (inactive). For `CCN(CC)Cc1cc(Nc2ccnc3ccc(OC)cc23)ccc1O` the value was 74.4% (inactive). For `CC1=C(O)C(=O)CC1` the value was 101% (inactive). Turning to `CCCCCCCCCCCCC1CCC(=O)O1` (stereo not given), the growth is 98.3% (inactive).

As to `CS(=O)(=O)c1ccc(C(=O)N2N=C(c3ccccc3)CC2c2ccc3c(c2)OCO3)cc1` (stereo not given), the growth is 103% (inactive).

As for `C=CCOc1ccc2c(C)cc(=O)oc2c1`, the growth is 122% (inactive).

Consider `COc1cc(CN(c2ccc(C)cc2)C2OC(=O)c3ccccc32)cc(OC)c1OC` (stereo not given), for which the growth was 38.6% (inactive).

Regarding `CCCCCCCC/C=C/CCCCCCCC1=NC(C)(C)CN1C(C)C`, the growth was 46.4% (inactive).
